Source: PubChem BioAssay (Broad Institute)
esBAF inh: Bmi1 luciferase reporter increase in mESCs, primary screen, esBAF inhibitor project, mouse ES cells, Bmi1 luciferase knock-in, single point; 24 h; 100% = twice the neutral-well signal; reporter increase, % at 12.5 µM; hit rate 2% among 350,000; AID 602393, 2012; in the data active = activation above about 40%;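 note: a rise in the Bmi1 reporter signal indicates esBAF inhibition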
miR122 inh: miR-122 Renilla sensor signal increase in Huh7, primary screen, miR-122 inhibitor project, cell-based, single point, plate reader; Huh7 miR-122 Renilla luciferase sensor, 48 h; neutral wells = 0, positive control = 100; activation (reporter increase), % at 12.5 µM; hit rate 0.3% among 340,000; AID 602342, 2012;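 active = mean replicate activation score at least 90 and every replicate individually at or above 90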;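 note: higher luciferase means less miR-122 activity so hits act as miR-122 inhibitors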
Wnt act: Wnt/beta-catenin pathway activators, primary screen, cell-based, plate reader, single point. activation, % at 9.35 µM. Wnt/beta-catenin reporter cell assay, activator. hit rate 1.2% among 300,000; in the data active = activation above about 30%, passing the limit was not always enough
Env fusion inh: inhibitors of HIV-1 Env-driven cell-cell fusion, primary screen, HeLa-JRFL effector, CEM21 target cells, luciferase; inhibition, % at 12.3 µM; hit rate 1.1% among 360,000; AID 651610, 2012;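 active = mean replicate inhibition score of at least 50 and every replicate individually at or above 50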
MITF TRPM1 HTS: activators of MITF-driven TRPM1 promoter reporter, primary screen, cell-based, SK-MEL-5, luciferase, single point | hit rate 0.75% among 300,000 | SK-MEL-5 TRPM1-promoter luciferase, 24 h; % of positive control, neutral wells = 0 | activation, % at 12.5 µM;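 active = mean activation of at least 80% with every replicate also reaching 80%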
Large screens that a line does not name were inactive. In the library only some 3.4% were active in any assay of this set; here they are far more common.

O=S(=O)(Nc1ccc(Cl)cc1)c1cccc2nsnc12	miR122 inh 120
O=C(Nc1ccccc1Cl)c1cc(C2CCCCN2S(=O)(=O)c2ccccc2)on1 (centres undefined)	none (no result: Env fusion inh, MITF TRPM1 HTS)
CCCOC(=O)Nc1nc2ccccc2o1	Wnt act 37
COc1ccc(CN(C)C[C@@H]2Oc3c(NC(=O)Nc4c(C)noc4C)cccc3C(=O)N([C@H](C)CO)C[C@@H]2C)cc1	none (no result: Wnt act, Env fusion inh, MITF TRPM1 HTS)
COc1ccc(C)cc1NC(=O)CSCc1ccccc1C	none
COc1cccc(-c2ccc3c(c2)[C@H]2[C@H](CCN2C(=O)c2ccccn2)[C@H](CO)N3)c1	esBAF inh 45 (no result: Wnt act, Env fusion inh, MITF TRPM1 HTS)
